# Test results reported in the supplement of paper PMC10849652.
# Of roughly 8,800 targets only a part is listed; those with a hit were picked by preference. About 0.5% of all pairs of compound and target were hits.
# Compound: NCC(=O)Nc1ccc(-n2nc(C(F)(F)F)cc2-c2ccc3c(ccc4ccccc43)c2)cc1
# Assay: log2 fold change, soluble protein after heating vs DMSO (PISA); higher = thermal stabilisation; K562 lysate, 10 uM; active = over 0.2 and 3.5 SD of the protein, either way, in both replicates (recomputed)
# Summary of the method: (§1)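 Dounce homogenisation of K562 pellets in PBS pH 7.4 with 1 mM MgCl2 produced a crude extract, used at 1 mg/mL protein. Exposure to 10 μM compound lasted 30 min, and aliquots were then heated for 3 min across 48°C-58°C, pooled and brought to 0.5% NP-40 at 4°C. The supernatant after 21,000xg for 90 min was quantified by TMTpro 16plex LC-MS/MS with channel sums equalised. Duplicate values are given as log-two fold change in thermal stability relative to solvent controls.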
# Sequence of UniProt P10244 (P10244 whole entry, looked up): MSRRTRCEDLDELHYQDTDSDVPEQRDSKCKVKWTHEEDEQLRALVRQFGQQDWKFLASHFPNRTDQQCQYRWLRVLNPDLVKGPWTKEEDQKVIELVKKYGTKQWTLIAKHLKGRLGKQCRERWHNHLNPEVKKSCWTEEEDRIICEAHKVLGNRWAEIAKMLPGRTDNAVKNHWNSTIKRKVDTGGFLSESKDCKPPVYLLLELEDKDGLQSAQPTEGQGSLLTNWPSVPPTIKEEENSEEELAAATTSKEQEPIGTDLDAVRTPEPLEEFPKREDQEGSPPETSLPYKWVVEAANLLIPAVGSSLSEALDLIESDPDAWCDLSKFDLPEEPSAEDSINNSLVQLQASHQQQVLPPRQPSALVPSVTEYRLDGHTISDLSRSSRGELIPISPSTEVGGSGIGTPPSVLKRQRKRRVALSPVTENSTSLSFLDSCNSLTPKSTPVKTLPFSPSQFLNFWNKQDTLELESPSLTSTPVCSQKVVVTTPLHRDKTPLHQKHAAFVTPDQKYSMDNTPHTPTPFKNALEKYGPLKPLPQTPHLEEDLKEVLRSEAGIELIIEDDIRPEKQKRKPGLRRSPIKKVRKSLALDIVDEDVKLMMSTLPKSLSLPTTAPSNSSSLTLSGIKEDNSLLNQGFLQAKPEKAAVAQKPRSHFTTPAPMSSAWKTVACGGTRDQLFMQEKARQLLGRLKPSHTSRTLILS
# Sequence of UniProt Q9Y530 (Q9Y530 whole entry, looked up): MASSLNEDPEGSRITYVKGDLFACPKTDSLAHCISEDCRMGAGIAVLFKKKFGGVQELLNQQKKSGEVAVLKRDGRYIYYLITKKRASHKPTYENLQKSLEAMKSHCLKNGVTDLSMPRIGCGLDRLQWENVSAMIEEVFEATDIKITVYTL
# Sequence of UniProt Q9NX02 (Q9NX02 whole entry, looked up): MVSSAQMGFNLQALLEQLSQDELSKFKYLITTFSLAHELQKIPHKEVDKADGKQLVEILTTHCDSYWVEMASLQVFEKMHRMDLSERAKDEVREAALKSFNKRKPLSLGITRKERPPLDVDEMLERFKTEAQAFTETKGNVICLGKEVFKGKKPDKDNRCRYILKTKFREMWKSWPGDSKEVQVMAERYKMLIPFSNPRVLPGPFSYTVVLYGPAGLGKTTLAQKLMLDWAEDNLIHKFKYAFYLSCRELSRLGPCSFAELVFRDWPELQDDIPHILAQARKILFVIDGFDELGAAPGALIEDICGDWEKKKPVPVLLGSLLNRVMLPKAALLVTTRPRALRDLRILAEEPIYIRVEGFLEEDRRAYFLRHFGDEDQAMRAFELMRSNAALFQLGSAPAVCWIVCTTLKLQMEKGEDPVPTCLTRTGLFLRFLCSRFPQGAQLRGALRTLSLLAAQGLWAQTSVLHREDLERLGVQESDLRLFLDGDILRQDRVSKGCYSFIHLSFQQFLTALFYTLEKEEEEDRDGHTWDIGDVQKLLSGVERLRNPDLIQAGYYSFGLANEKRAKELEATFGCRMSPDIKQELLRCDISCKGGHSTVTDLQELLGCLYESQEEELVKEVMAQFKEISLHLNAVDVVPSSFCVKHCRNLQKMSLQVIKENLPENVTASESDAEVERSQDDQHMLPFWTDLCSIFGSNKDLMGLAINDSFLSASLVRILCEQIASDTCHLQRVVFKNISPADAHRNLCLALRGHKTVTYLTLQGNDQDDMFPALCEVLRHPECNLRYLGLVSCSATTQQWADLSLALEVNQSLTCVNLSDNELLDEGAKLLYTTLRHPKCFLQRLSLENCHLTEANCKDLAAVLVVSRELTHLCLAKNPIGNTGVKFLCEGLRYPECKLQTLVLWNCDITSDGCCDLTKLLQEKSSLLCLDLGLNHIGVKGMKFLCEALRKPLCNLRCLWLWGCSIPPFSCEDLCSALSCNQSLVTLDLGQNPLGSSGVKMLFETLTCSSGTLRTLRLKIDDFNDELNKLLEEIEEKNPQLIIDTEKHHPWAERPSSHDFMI
# Sequence of UniProt Q12769 (Q12769 whole entry, looked up): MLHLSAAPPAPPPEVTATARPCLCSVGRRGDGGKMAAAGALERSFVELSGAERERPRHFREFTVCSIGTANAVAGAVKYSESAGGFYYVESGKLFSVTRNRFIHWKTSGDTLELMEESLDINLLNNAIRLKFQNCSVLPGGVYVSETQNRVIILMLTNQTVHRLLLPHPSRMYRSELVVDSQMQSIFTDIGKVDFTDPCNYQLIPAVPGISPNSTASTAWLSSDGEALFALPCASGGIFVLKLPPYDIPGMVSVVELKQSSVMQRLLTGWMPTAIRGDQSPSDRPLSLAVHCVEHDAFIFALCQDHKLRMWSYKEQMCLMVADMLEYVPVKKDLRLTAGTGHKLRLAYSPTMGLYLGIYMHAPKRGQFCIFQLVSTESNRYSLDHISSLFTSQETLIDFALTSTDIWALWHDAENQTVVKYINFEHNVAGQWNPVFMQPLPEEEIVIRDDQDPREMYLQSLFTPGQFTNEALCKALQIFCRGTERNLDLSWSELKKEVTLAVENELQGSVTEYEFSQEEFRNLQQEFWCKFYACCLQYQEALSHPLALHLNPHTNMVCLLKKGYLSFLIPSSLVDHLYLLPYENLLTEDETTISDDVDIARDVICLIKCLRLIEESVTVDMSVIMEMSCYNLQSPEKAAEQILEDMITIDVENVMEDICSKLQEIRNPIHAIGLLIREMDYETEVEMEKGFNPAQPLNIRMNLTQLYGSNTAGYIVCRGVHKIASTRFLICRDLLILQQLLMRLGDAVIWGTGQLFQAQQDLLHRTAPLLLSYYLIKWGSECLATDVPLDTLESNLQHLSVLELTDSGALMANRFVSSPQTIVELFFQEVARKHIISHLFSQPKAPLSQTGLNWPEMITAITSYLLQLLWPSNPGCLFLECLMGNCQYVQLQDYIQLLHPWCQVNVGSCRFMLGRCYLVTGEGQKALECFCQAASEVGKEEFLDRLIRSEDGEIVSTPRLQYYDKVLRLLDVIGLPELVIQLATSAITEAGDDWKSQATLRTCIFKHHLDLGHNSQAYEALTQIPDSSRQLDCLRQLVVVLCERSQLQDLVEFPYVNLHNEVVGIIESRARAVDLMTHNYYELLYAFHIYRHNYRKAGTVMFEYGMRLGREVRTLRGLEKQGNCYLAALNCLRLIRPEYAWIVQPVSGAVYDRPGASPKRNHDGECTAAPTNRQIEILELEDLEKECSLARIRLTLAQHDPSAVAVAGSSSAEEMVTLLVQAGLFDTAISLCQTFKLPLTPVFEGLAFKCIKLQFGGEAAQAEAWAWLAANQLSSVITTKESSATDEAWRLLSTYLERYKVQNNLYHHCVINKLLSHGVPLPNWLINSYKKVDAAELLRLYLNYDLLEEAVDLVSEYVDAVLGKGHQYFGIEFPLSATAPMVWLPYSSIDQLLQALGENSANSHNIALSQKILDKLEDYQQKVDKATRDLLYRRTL
# Sequence of UniProt Q15843 (Q15843 whole entry, looked up): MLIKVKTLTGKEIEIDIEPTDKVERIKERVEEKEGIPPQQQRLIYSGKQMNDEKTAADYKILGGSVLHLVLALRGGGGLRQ
# Sequence of UniProt Q96IY1 (Q96IY1 whole entry, looked up): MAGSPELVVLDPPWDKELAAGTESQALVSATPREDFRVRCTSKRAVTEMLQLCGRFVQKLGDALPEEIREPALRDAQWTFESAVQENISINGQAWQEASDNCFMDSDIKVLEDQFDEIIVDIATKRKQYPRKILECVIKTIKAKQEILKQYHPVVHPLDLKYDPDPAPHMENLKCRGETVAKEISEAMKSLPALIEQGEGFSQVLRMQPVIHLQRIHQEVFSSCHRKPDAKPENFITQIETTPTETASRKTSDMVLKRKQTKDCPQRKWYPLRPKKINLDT
# Sequence of UniProt Q9NTK5 (Q9NTK5 whole entry, looked up): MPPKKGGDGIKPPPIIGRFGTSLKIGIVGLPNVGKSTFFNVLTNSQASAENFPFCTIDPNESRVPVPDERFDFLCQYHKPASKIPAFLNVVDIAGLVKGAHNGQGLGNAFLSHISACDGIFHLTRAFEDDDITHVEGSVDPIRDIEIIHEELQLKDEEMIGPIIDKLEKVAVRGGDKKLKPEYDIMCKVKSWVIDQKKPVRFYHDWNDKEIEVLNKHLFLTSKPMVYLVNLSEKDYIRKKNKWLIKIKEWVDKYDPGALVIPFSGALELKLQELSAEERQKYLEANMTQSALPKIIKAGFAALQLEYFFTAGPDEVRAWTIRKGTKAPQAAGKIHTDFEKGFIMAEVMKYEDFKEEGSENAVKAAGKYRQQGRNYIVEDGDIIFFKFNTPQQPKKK
# Sequence of UniProt Q15102 (Q15102 whole entry, looked up): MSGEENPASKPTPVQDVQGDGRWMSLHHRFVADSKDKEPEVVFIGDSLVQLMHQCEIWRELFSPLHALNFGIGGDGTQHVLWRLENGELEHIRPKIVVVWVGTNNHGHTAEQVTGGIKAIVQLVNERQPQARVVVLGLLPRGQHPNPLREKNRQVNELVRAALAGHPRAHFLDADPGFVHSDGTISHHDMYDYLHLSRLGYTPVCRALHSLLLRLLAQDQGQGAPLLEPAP
# Sequence of UniProt P08651 (P08651 whole entry, looked up): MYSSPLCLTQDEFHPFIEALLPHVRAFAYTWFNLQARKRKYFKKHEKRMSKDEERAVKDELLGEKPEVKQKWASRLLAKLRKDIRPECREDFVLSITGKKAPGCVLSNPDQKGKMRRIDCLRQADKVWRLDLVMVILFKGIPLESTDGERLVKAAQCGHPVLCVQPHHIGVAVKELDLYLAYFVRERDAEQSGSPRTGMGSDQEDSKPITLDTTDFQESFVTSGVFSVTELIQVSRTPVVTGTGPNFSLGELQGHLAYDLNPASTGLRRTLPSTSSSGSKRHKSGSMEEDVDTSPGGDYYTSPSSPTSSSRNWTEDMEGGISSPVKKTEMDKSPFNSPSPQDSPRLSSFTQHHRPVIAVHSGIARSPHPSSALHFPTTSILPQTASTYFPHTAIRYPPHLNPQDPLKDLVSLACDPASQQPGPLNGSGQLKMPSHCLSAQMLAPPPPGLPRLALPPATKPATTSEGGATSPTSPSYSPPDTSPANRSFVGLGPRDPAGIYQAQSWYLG
row,Target,log2 fold change
1,NCOR1 (UniProt O75376),0.021 (inactive)
2,NSL1 (UniProt Q96IY1),-0.012 (inactive)
3,NLRP2 (UniProt Q9NX02),-0.031 (inactive)
4,OAT (UniProt P04181),0.053 (inactive)
5,MYBL2 (UniProt P10244),-0.03 (inactive)
6,NOSIP (UniProt Q9Y314),-0.015 (inactive)
7,MTMR6 (UniProt Q9Y217),-0.018 (inactive)
8,NMT1 (UniProt P30419),-0.35 (active)
9,NEK7 (UniProt Q8TDX7),-0.037 (inactive)
10,NUP93 (UniProt Q8N1F7),-0.011 (inactive)
11,NCAPD3 (UniProt P42695),-0.005 (inactive)
12,MYOM1 (UniProt P52179),0.062 (inactive)
13,NFIC (UniProt P08651),0.063 (inactive)
14,OSBPL6 isoform 5 (UniProt Q9BZF3),-0.082 (inactive)
15,PAK4 (UniProt O96013),-0.003 (inactive)
16,OLA1 (UniProt Q9NTK5),0.03 (inactive)
17,MRPS12 (UniProt O15235),-0.005 (inactive)
18,NUP160 (UniProt Q12769),-0.036 (inactive)

row,Target,log2 fold change
1,NCKAP1L (UniProt P55160),0.288 (inactive)
2,NPLOC4 isoform 2 (UniProt Q8TAT6),0 (inactive)
3,NFATC2 (UniProt Q13469),0.02 (inactive)
4,NOSTRIN (UniProt Q8IVI9),-0.083 (inactive)
5,NEDD8 (UniProt Q15843),-0.033 (inactive)
6,NFKBIE (UniProt O00221),-0.08 (inactive)
7,PAFAH1B3 (UniProt Q15102),-0.013 (inactive)
8,NUCB2 (UniProt P80303),0 (inactive)
9,MTFP1 (UniProt Q9UDX5),-0.04 (inactive)
10,NIPBL (UniProt Q6KC79),-0.024 (inactive)
11,OGFR (UniProt Q9NZT2),-0.036 (inactive)
12,NDC1 (UniProt Q9BTX1),0.013 (inactive)
13,NUP188 (UniProt Q5SRE5),-0.002 (inactive)
14,PAXBP1 (UniProt Q9Y5B6),0.02 (inactive)
15,MVB12A (UniProt Q96EY5),-0.002 (inactive)
16,NUP133 (UniProt Q8WUM0),0.045 (inactive)
17,OARD1 (UniProt Q9Y530),-0.021 (inactive)

# Compound: O=C(CCCCCCC(=O)Nc1ccccc1)NO [vorinostat]
# Assay: as above
# Summary of the method: as §1
row,Target,log2 fold change
1,NCOR1 (UniProt O75376),-0.239 (active)
2,NSL1 (UniProt Q96IY1),-0.528 (active)
3,NLRP2 (UniProt Q9NX02),-0.528 (active)
4,OAT (UniProt P04181),0.168 (inactive)
5,MYBL2 (UniProt P10244),-0.333 (active)
6,NOSIP (UniProt Q9Y314),-0.809 (active)
7,MTMR6 (UniProt Q9Y217),-0.276 (active)
8,NMT1 (UniProt P30419),0.028 (inactive)
9,NEK7 (UniProt Q8TDX7),-0.338 (active)
10,NUP93 (UniProt Q8N1F7),-0.242 (active)
11,NCAPD3 (UniProt P42695),-0.562 (active)
12,MYOM1 (UniProt P52179),0.055 (inactive)
13,NFIC (UniProt P08651),-0.083 (inactive)
14,OSBPL6 isoform 5 (UniProt Q9BZF3),-0.195 (inactive)
15,PAK4 (UniProt O96013),-0.458 (inactive)
16,OLA1 (UniProt Q9NTK5),-0.31 (active)
17,MRPS12 (UniProt O15235),-0.35 (active)
18,NUP160 (UniProt Q12769),-0.291 (active)

row,Target,log2 fold change
1,NCKAP1L (UniProt P55160),-0.444 (active)
2,NPLOC4 isoform 2 (UniProt Q8TAT6),0.028 (inactive)
3,NFATC2 (UniProt Q13469),-0.411 (active)
4,NOSTRIN (UniProt Q8IVI9),-0.27 (active)
5,NEDD8 (UniProt Q15843),0.195 (inactive)
6,NFKBIE (UniProt O00221),0.005 (inactive)
7,PAFAH1B3 (UniProt Q15102),-0.179 (inactive)
8,NUCB2 (UniProt P80303),0.133 (inactive)
9,MTFP1 (UniProt Q9UDX5),0.102 (inactive)
10,NIPBL (UniProt Q6KC79),-0.357 (active)
11,OGFR (UniProt Q9NZT2),-0.285 (active)
12,NDC1 (UniProt Q9BTX1),-0.134 (inactive)
13,NUP188 (UniProt Q5SRE5),-0.36 (active)
14,PAXBP1 (UniProt Q9Y5B6),-0.146 (inactive)
15,MVB12A (UniProt Q96EY5),-0.812 (active)
16,NUP133 (UniProt Q8WUM0),-0.195 (inactive)
17,OARD1 (UniProt Q9Y530),-0.456 (active)

# Compound: O=C(O)c1ccc2c(c1)nc(Nc1cccc(Cl)c1)c1ccncc12 [silmitasertib]
# Assay: as above
# Summary of the method: as §1
row,Target,log2 fold change
1,NCOR1 (UniProt O75376),-0.035 (inactive)
2,NSL1 (UniProt Q96IY1),-0.022 (inactive)
3,NLRP2 (UniProt Q9NX02),0.062 (inactive)
4,OAT (UniProt P04181),-0.006 (inactive)
5,MYBL2 (UniProt P10244),0.003 (inactive)
6,NOSIP (UniProt Q9Y314),-0.047 (inactive)
7,MTMR6 (UniProt Q9Y217),0.027 (inactive)
8,NMT1 (UniProt P30419),-0.03 (inactive)
9,NEK7 (UniProt Q8TDX7),0.105 (inactive)
10,NUP93 (UniProt Q8N1F7),0.067 (inactive)
11,NCAPD3 (UniProt P42695),0.034 (inactive)
12,MYOM1 (UniProt P52179),0.014 (inactive)
13,NFIC (UniProt P08651),-0.026 (inactive)
14,OSBPL6 isoform 5 (UniProt Q9BZF3),0.25 (inactive)
15,PAK4 (UniProt O96013),-0.038 (inactive)
16,OLA1 (UniProt Q9NTK5),0.041 (inactive)
17,MRPS12 (UniProt O15235),-0.011 (inactive)
18,NUP160 (UniProt Q12769),0.082 (inactive)

row,Target,log2 fold change
1,NCKAP1L (UniProt P55160),-0.039 (inactive)
2,NPLOC4 isoform 2 (UniProt Q8TAT6),-0.016 (inactive)
3,NFATC2 (UniProt Q13469),0.021 (inactive)
4,NOSTRIN (UniProt Q8IVI9),0.028 (inactive)
5,NEDD8 (UniProt Q15843),-0.12 (inactive)
6,NFKBIE (UniProt O00221),0.114 (inactive)
7,PAFAH1B3 (UniProt Q15102),0.041 (inactive)
8,NUCB2 (UniProt P80303),-0.026 (inactive)
9,MTFP1 (UniProt Q9UDX5),-0.007 (inactive)
10,NIPBL (UniProt Q6KC79),0.101 (inactive)
11,OGFR (UniProt Q9NZT2),0.02 (inactive)
12,NDC1 (UniProt Q9BTX1),-0.016 (inactive)
13,NUP188 (UniProt Q5SRE5),0.073 (inactive)
14,PAXBP1 (UniProt Q9Y5B6),-0.019 (inactive)
15,MVB12A (UniProt Q96EY5),-0.016 (inactive)
16,NUP133 (UniProt Q8WUM0),0.052 (inactive)
17,OARD1 (UniProt Q9Y530),0.051 (inactive)
